According to PubChem BioAssay (NCATS):
Inconclusive results are not listed. A call without a number means that no potency is given here. Active and inactive are the calls of the source. Calls follow the shape of the full dose curve.

Experiment: Cytotoxicity counterscreen for inhibitors of SARS-CoV-2 cell entry (AID 1645845); also: nearly all actives have a fitted effect of over 50% in size
Conditions: cell viability (SARS-CoV-2 entry assay cells); series mostly up to 57.1 µM
From the text: Assay Provider: Wei Zheng, Ph.D.
National Center for Advancing Translational Sciences, National Institute of Health, Rockville, MD.
SARS-CoV-2 spike protein, within the viral envelope, mediates viral attachment and infection of host cells. The SARS-CoV-2 spike protein specifically binds to the host receptor ACE2 (Angiotensin-converting enzyme 2). This interaction promotes endocytosis of the viral particle, additional events lead to viral-host cell membrane fusion and release of the viral contents, allowing viral replication.
While SARS-CoV-2 requires BSL-3 facilities for live virus work, pseudo-typed partices (PP) that incorporate SARS-CoV-2 spike proteins without replication elements could facilitate studies on viral entry mechanisms in a BSL-2 setting. This PP cell entry assay could also enable screening of small molecule compound libraries in BSL-2 setting to identify inhibitors of SARS-CoV-2 cell entry. To eliminate false positive compounds, ATP content cytotoxicity assay was screened in the same cell line.
SEQUENCE No. (e.g., 1, 2, 3, etc.); […] (e.g., Cells, Incubation, Reagent, etc.); VALUE and DESCRIPTION.
1. Cells. Seed 1500 HEK293-ACE2 cells (Expi293F with stable expression of human ACE2) in 2 uL/well media (DMEM, 10% FBS, 1x L-glutamine, 1x Pen/Strep, 1 ug/ml puromycin) in white 1536-well assay plates (Greiner #782073).
2. Incubation. Incubate at 37 C with 5% CO2 overnight (~16 h).
3. Compounds. Dispense 23 nL/well compounds in DMSO via pin transfer.
4. Incubation. Incubate for 1 h at 37C 5% CO2.
5. Reagent. Dispense 2 uL/well of media (DMEM, 10% FBS, 1x L-glutamine, 1x Pen/Strep, 1 ug/ml puromycin).
6. Incubation. Incubate at for 48h at 37C 5% CO2
7. Reagent. Dispense 4 uL/well of ATPLite 1step luminescence assay reagent (PerkinElmer #6016739).
8. Incubation. Incubate for 15 min at room temperature.
9. Detection. Read luminescence signal (Viewlux plate reader, PerkinElmer). Data was normalized with wells containing cells as 100%, and wells without cells (media only control) as 0%.
Potency is read from the fitted curve at half-maximal effect.

Row | SMILES | Potency
1 | CN(C)c1cc(NC(=O)CNC(C)(C)C)c(O)c2c1C[C@@H]1C[C@H]3[C@H](N(C)C)C(=O)C(C(N)=O)=C(O)[C@@]3(O)C(=O)C1=C2O | inactive
2 | COC(=O)C(c1ccccc1Cl)N1CCc2sccc2C1 (stereo not given) | inactive
3 | N[C@@H]1C[C@H]1c1ccccc1 | inactive
4 | Cc1[nH]c(=O)c(C#N)cc1-c1ccncc1 | inactive
5 | CC(=O)N(O)CCCCCNC(=O)CCC(=O)N(O)CCCCCNC(=O)CCC(=O)N(O)CCCCCN | 25.1 µM (active)
6 | CN/C(=C\[N+](=O)[O-])NCCSCc1ccc(CN(C)C)o1 | inactive
7 | CN(C)CCOC(c1ccc(Cl)cc1)c1ccccn1 (stereo not given) | inactive
8 | Nc1nc2c(ncn2COC(CO)CO)c(=O)[nH]1 | inactive
9 | COC(=O)CCc1ccc(OCC(O)CNC(C)C)cc1 (stereo not given) | inactive
10 | Cc1cccc(C)c1OCC(C)N (stereo not given) | inactive
11 | OCCN1C[C@H](O)[C@@H](O)[C@H](O)[C@H]1CO | inactive
12 | Cc1cc2c(s1)Nc1ccccc1N=C2N1CCN(C)CC1 | inactive
13 | Cc1ccc(S(=O)(=O)NC(=O)NN2CC3CCCC3C2)cc1 (stereo not given) | inactive
14 | COc1cccc2c1C(=O)c1c(O)c3c(c(O)c1C2=O)C[C@@](O)(C(=O)CO)C[C@@H]3O[C@H]1C[C@H](N)[C@H](O)[C@H](C)O1 | inactive
15 | Nc1ccncc1 | inactive
16 | CC1(C)S[C@@H]2[C@H](NC(=O)[C@H](N)c3ccccc3)C(=O)N2[C@H]1C(=O)O | inactive
17 | CCOC(=O)[C@H](CCc1ccccc1)N[C@@H](C)C(=O)N1[C@H](C(=O)O)C[C@@H]2CCC[C@@H]21 | inactive
18 | CCCCc1oc2ccccc2c1C(=O)c1cc(I)c(OCCN(CC)CC)c(I)c1 | inactive
19 | C[C@](N)(Cc1ccc(O)c(O)c1)C(=O)O | inactive
20 | NC(=O)N1c2ccccc2CC(=O)c2ccccc21 | inactive

Row | SMILES | Potency
21 | OCCN(CCO)c1nc(N2CCCCC2)c2nc(N(CCO)CCO)nc(N3CCCCC3)c2n1 | inactive
22 | COc1cc2c(cc1OC)[C@@H]1CC(=O)[C@@H](CC(C)C)CN1CC2 | inactive
23 | C[C@]12CC[C@@H]3c4ccc(O)cc4C[C@@H](CCCCCCCCCS(=O)CCCC(F)(F)C(F)(F)F)[C@H]3[C@@H]1CC[C@@H]2O (stereo not given in full) | inactive
24 | CCOC(=O)[C@H](CCc1ccccc1)N[C@@H](C)C(=O)N1Cc2cc(OC)c(OC)cc2C[C@H]1C(=O)O | inactive
25 | CC#C[C@]1(O)CC[C@H]2[C@@H]3CCC4=CC(=O)CCC4=C3[C@@H](c3ccc(N(C)C)cc3)C[C@@]21C | inactive
26 | CN(C)/N=N/c1nc[nH]c1C(N)=O | inactive
27 | CC12CC3CC(C)(C1)CC(N)(C3)C2 | inactive
28 | Nc1nc(=S)c2[nH]cnc2[nH]1 | 7.94 µM (active)
29 | CCCN1C[C@H](CSC)C[C@@H]2c3cccc4[nH]cc(c34)C[C@H]21 | inactive
30 | CCN(CC)CCOC(=O)C1(C2CCCCC2)CCCCC1 | inactive
31 | C[C@@H]1CC(=O)NN=C1c1ccc(NN=C(C#N)C#N)cc1 | inactive
32 | CS(=O)(=O)CCNCc1ccc(-c2ccc3ncnc(Nc4ccc(OCc5cccc(F)c5)c(Cl)c4)c3c2)o1 | inactive
33 | O=C1OCCN1/N=C/c1ccc([N+](=O)[O-])o1 | inactive
34 | C=C[C@H]1CN2CC[C@H]1C[C@@H]2[C@@H](O)c1ccnc2ccc(OC)cc12 | inactive
35 | C=C1C[C@@H]2[C@H](CC[C@]3(C)C(=O)CC[C@@H]23)[C@@]2(C)C=CC(=O)C=C12 | inactive
36 | CCOC(=O)c1ncn2c1CN(C)C(=O)c1cc(F)ccc1-2 | inactive
37 | Cc1onc(-c2c(Cl)cccc2Cl)c1C(=O)N[C@@H]1C(=O)N2[C@@H]1SC(C)(C)[C@@H]2C(=O)O | inactive
38 | Cc1ccc(S(=O)(=O)NC(=O)NN2CCCCCC2)cc1 | inactive
39 | CCc1nc(N)nc(N)c1-c1ccc(Cl)cc1 | 14.1 µM (active)
40 | COC(=O)Nc1nc2ccc(C(=O)c3cccs3)cc2[nH]1 | inactive
